In PubChem BioAssay AID2360 (The Scripps Research Institute Molecular Screening Center, 2010) one finds inhibition data, which are given here for 67 compounds.

Structures are written as SMILES. The whole screen tested about 1,900 compounds, of which about 85 (4%) were called active. Only a sample is shown. Values without a mark were called inactive.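 Rule for the calls: active = mean PP5 inhibition over triplicate wells above about 9.5% taken from the earlier PP1 screen (limit read from the data); inactive = the rest.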

Serine/threonine-protein phosphatase 5 (Homo sapiens), sequence (P53041 whole entry, looked up): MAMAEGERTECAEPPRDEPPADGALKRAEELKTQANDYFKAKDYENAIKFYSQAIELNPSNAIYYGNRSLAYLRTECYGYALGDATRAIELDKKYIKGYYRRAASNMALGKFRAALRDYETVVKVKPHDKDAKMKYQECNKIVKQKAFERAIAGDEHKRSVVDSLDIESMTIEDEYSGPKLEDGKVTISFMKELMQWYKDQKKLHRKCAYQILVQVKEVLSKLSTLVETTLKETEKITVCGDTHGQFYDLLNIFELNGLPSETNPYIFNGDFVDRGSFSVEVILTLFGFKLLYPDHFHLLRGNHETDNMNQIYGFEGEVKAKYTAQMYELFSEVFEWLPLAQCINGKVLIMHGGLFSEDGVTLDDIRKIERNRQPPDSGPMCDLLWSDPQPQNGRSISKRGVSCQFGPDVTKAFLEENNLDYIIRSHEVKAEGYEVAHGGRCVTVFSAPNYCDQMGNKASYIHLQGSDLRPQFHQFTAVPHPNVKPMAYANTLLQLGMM

This assay concerns the target Serine/threonine-protein phosphatase 5 (Homo sapiens) (UniProt P53041). Description: human PP5 catalytic subunit inhibitors – biochemical, fluorescence, triplicate, counter-screen for PP1 inhibitor project, confirmation (AID 2360). As to conditions: purified PP5c, OMFP fluorescence; at 6.7 µM; hits give high values. In general terms: The purpose of a counterscreen is to sort out artefacts and off-target activity.
Broadly, the inhibition is the change of the read-out against control, counted positive when it falls. Take `C/C(=N\c1nc2ccccc2n1C)c1cc(Cl)ccc1O`: the inhibition is -5.58%. Next, `Cc1ccc(C)c(Cn2nnc3c(=O)[nH]c(C(=O)Nc4ccc(F)cc4)nc32)c1`: -0.92%. In the case of `O=C(Nc1nc(-c2ccco2)c(-c2ccco2)s1)c1ccco1`, the inhibition was 0.46%.

Consider `C#CCOCCOCCOCCNc1nc(N2CCN(C(=O)CCCCCCCCCCNC(=O)[C@H](CCCCN)n3cc(C)nn3)CC2)nc(N2CCN(C(=O)CCCCCCCCCCNC(=O)[C@H](CO)n3cc(CCCSC)nn3)CC2)n1`, for which the inhibition is -2.42%.

`Cc1ccc(OCC(=O)Nc2ccc(-c3nnc(-c4ccco4)o3)cc2)cc1`: the inhibition was -4.22%. Next, `OCCCN1c2ccccc2Nc2nnc(-c3ccccc3)cc21`: 4.57%.

In the case of `CN(C(=O)COC(=O)c1cc(-c2ccco2)nc2ccccc12)C1CCS(=O)(=O)C1` (configuration not stated), the inhibition was -3.35%. Take `O=C(N=C1SC2CS(=O)(=O)CC2N1c1cc(Cl)ccc1Cl)C1CC1` (configuration not stated): the inhibition was -3.78%.

As to `O=C(/C=C/c1ccc(F)cc1)NC(=S)NNC(=O)c1cccnc1`, the inhibition is -1.96%.

In the case of `Cc1cc(N/N=C\c2ccc(Br)cc2)nc(-n2nc(C)cc2C)n1`, the inhibition is -2.43%. For `O=[N+]([O-])c1ccccc1/C=N/n1c(COc2ccccc2)n[nH]c1=S` the value was -5.54%; for `Cc1nc(/N=C(\N)NC(=O)NC2CCCCC2)nc2ccccc12`, -1.97%; for `Oc1c(Cl)cc(Cl)c(Cl)c1Cc1c(O)c(Cl)cc(Cl)c1Cl`, -0.37%. For `CCCc1ccc(OCC(=O)NNC(=S)NC(=O)c2ccco2)cc1` the value was -5.19%; for `COc1ccc(-c2nn(-c3ccccc3)cc2/C=C\C(=O)Nc2ccc(C(=O)O)cc2)cc1`, 5.85%.

`Oc1ccc(C2Nc3cccc4cccc(c34)N2)cc1`: the inhibition is 8.12%. Next, `O=C(N/N=C/c1cc([N+](=O)[O-])ccc1O)/C(=C\c1cccs1)NC(=O)c1ccccc1`: -3.51%; `Cc1cccc(OCC(O)Cn2c(=N)n(CCN3CCOCC3)c3ccccc32)c1` (configuration not stated): 0.64%; `CC(=O)c1ccc(N2CCN(S(=O)(=O)c3ccc4c(c3)CC(=O)N4C)CC2)cc1`: 2.4%. For `OCCNc1nc(Nc2ccc(Cl)c(Cl)c2)nc2ccccc12` the value was 6.65%; for `Cc1ccc(-c2cc(C(=O)Nc3nn[nH]n3)c3ccccc3n2)c(C)c1`, -5.88%; for `Oc1c(CN2CCN(c3ccc(F)cc3)CC2)cc(Cl)c2cccnc12`, 2.27%. For `Cc1nc2c(C(=O)NCc3ccc4c(c3)OCO4)c[nH]n2c(=O)c1Cc1ccccc1F` the value was 0.13%; for `Cc1ccc(S(=O)(=O)N2[C@@H](c3cccc(Cl)c3)C(C(=O)O)=CC[C@H]2c2ccc(Cl)c(Cl)c2)cc1`, 2.51%.

For `C#CCOCCOCCOCCNc1nc(N2CCN(C(=O)CCCCCCCCCCNC(=O)Cn3cc(CCCCCN)nn3)CC2)nc(N2CCN(C(=O)CCCCCCCCCCNC(=O)[C@H](CO)n3cc(CCCSC)nn3)CC2)n1`, the inhibition was 0.18%. Next, `C=CCn1c(=S)[nH]c2scc(-c3ccco3)c2c1=O`: 1.52%. On to `N=c1n(Cc2ccc(Cl)cc2)c2ccccc2n1CC(O)c1ccco1` (configuration not stated), for which the inhibition is -3.3%. Next, `C=CCn1c(=NC(=O)c2ccc(S(=O)(=O)N3CCCC3)cc2)sc2cc(NC(C)=O)ccc21`: -0.04%; `CSc1ccc(/C=N\NC(=O)COc2ccc(Cl)cc2Br)cc1`: -2.43%; `O=[N+]([O-])/C=C/c1ccc2c(ccn2Cc2ccccc2)c1`: -1.11%. Consider `CC(C)OC(=O)c1cc(NC(=O)C2C3CCC(O3)C2C(=O)O)cc(C(=O)OC(C)C)c1` (configuration not stated), for which the inhibition is 9.52%. `CCCCCCCCCCOC(=O)Cn1c(COc2ccc(C)cc2)[n+](C)c2ccccc21`: the inhibition was 1.37%. Turning to `Cc1ccc2nc(N3C(=O)C(O)=C(C(=O)c4ccco4)C3c3cccc(O)c3)sc2c1` (configuration not stated), the inhibition is -0.83%. For `O=C(COC(=O)c1ccc(Oc2ccccc2)cc1)Nc1nnc(-c2ccccc2)o1` the value was -5.1%. Next, `Cc1ccc(-c2cc(C(=O)N/N=C/C=C/c3ccco3)c3ccccc3n2)cc1C`: 2.19%; `NC(N)=N/N=C/c1ccc(OCc2ccc(Cl)cc2Cl)cc1`: -2.25%. Next, `O=C(Nc1nnc(-c2ccccc2)o1)c1cc(-c2cccs2)nc2ccccc12`: -6.61%; `COCCCNC(=O)C1CC(=O)N(c2ccc(C)cc2)C1` (configuration not stated): -1.02%; `CCCCCCCCCCOC(=O)Cn1c(COc2cccc(OC)c2)[n+](C)c2ccccc21`: 3.6%. Consider `COc1cnc(-c2ccccn2)nc1Oc1ccc(C(C)(C)C)cc1`, for which the inhibition was 1.77%. For `Cc1ccc2cc(CCNC(=O)c3c(-c4ccccc4Cl)noc3C)c(=O)[nH]c2c1` the value was -2.45%; for `CS(=O)(=O)c1ccc2c(c1)SC1=NC(=O)/C(=C/c3ccco3)C(=N)N12`, -6.01%. For `CCCCn1c(SCc2ncc(-c3ccccc3)o2)nc2cc(S(N)(=O)=O)ccc21` the value was -3.7%. For `COc1ccccc1/C=N\Nc1cc(C)nc(-n2nc(C)cc2C)n1` the value was -0.35%; for `Cc1ccc(NC(=O)COc2ccc(/C=C3/NC(=O)NC3=O)cc2)cc1`, -6.15%. Consider `Clc1ccc2c(c1)C1=C(C(c3ccncc3)O2)C(c2ccc(Br)cc2)n2ncnc2N1` (configuration not stated), for which the inhibition is 2.48%. For `O=C1C2N=NN(CC(=O)N3N=C(c4cccc5ccccc45)CC3c3ccccc3)C2C(=O)N1c1ccccc1` (configuration not stated) the value was -0.31%; for `Cc1cc(N2C(=O)C(O)=C(C(=O)c3ccc(C)o3)C2c2ccc(OCc3ccccc3)cc2)no1` (configuration not stated), -0.28%.

`COc1ccccc1NC(=O)CSc1nc2sc3c(c2c(=O)n1-c1ccccc1)CCN(C)C3`: the inhibition was -2.95%. For `C/C(CC(O)(/C=N/O)c1ccccc1)=N\O` (configuration not stated) the value was -4.09%.

Take `C=C1c2c(Cl)ccc(O)c2C(O)=C2C(=O)[C@]3(O)C(O)=C(C(N)=O)C(=O)[C@@H](N(C)C)[C@@H]3[C@@H](O)C12` (some centres not stated): the inhibition is 2.9%. In the case of `Cc1ccc(CSCC2Nc3ccc(C(=O)N4CCN(c5ccc(F)cc5)CC4)cc3NC2=O)cc1` (configuration not stated), the inhibition is -0.12%. With `COc1ccc(-c2nn(-c3ccccc3)cc2/C=C2/SC(=S)N(CCCC(=O)O)C2=O)c(C)c1`, the inhibition is -0.32%. Next, `Cc1ccc(NS(=O)(=O)c2ccc(N/N=C/c3ccccc3OCC(=O)O)c([N+](=O)[O-])c2)c(C)c1`: 3.83%; `Oc1c(C(c2ccccn2)N2CCOCC2)ccc2cccnc12` (configuration not stated): -0.03%; `Cc1ccc(-c2nn(-c3ccccc3)cc2/C=C2\SC(=S)N(CCCCCC(=O)O)C2=O)o1`: 1.44%.

`CC(C)(C)Nc1nc(-c2ccccn2)nc2ccccc12`: the inhibition was -4.55%. For `CCOc1ccc(NC(=O)c2ccc(NC(=O)COC(=O)c3ccc(NC(=O)CC#N)cc3)cc2)cc1`, the inhibition was -3.12%. On to `Nc1ccc2nc3c(=O)[nH]c(=S)[nH]c3nc2c1`, for which the inhibition is 15% (active).

For `Cc1ccc(Nc2nc(CSc3nnnn3-c3ccccc3)cc(=O)[nH]2)cc1`, the inhibition is -0.66%. Next, `CN(C(=O)CN(CCO)CC(=O)N(C)C(C)(C)Cc1ccccc1)C(C)(C)Cc1ccccc1`: -8.53%; `C#CCOCCOCCOCCNc1nc(N2CCN(C(=O)CCCCCCCCCCNC(=O)[C@H]([C@@H](C)CC)n3cc(CCCCN=C(N)N)nn3)CC2)nc(N2CCN(C(=O)CCCCCCCCCCNC(=O)[C@H](CO)n3cc(CCCSC)nn3)CC2)n1`: 4.44%; `COc1ccc(C2C(C(C)=O)=C(O)C(=O)N2CCc2c[nH]c3ccccc23)cc1` (configuration not stated): 1.2%. For `Clc1ccc(-n2nnnc2-c2cnc(-c3ccccn3)nc2-c2cccs2)cc1` the value was -0.17%. For `COCCN(CCOC)S(=O)(=O)c1ccc(C(=O)Nc2nc3c(s2)CCc2ccccc2-3)cc1`, the inhibition is -4.16%. Turning to `Cc1ccccc1S(=O)(=O)N1[C@@H](c2cccc(Cl)c2)C(C(=O)O)=CC[C@H]1c1ccc(Cl)cc1`, the inhibition is 1.77%. Consider `c1ccc(-c2nccc(-c3ccc(-n4cnc5ccccc54)cc3)n2)nc1`, for which the inhibition is 3.84%.
